Reference: PubChem BioAssay (NCATS)
Results filed as inconclusive are left out. Active and inactive are the calls of the source. Calls come from the whole dose curve; as a rule, active = well fitted inhibition curve with a large enough effect; inconclusive = small, poorly fitted or top-dose-only effect; inactive = flat fitted curve, though single readings scatter.

Tests used:
[1] = target: Luciferin 4-monooxygenase (Photinus pyralis) (UniProt P08659); assay: Biochemical firefly luciferase enzyme assay for NPC (AID 624030);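 note: purified P. pyralis luciferase at 10 nM with luciferin and ATP substrate; nearly all actives have a fitted effect of over 70% in size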
Luciferin 4-monooxygenase (Photinus pyralis), sequence (P08659 whole entry, looked up): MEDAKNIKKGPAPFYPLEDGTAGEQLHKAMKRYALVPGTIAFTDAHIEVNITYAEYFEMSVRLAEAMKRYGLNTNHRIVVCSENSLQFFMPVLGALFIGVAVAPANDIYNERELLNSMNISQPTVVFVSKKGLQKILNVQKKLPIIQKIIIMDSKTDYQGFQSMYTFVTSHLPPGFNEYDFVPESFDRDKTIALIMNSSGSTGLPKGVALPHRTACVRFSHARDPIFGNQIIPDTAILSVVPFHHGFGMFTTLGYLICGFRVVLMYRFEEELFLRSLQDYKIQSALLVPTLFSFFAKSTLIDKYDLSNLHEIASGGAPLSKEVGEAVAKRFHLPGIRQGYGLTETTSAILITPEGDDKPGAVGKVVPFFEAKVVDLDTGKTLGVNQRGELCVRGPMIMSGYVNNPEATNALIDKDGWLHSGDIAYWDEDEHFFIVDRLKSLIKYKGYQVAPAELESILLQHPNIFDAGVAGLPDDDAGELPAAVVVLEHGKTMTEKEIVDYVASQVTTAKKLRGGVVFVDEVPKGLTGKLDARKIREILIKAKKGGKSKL
Outline: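 Purified P. pyralis luciferase at 10 nM in 50 mM Tris Acetate (final), luminescence read within 5 minutes of enzyme addition to compounds. Activity normalised to PTC124 versus DMSO; concentration-response curves classed by r2, magnitude and activity.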

[2] = tested on: CP260; assay: qHTS profiling for inhibitors of Plasmodium falciparum proliferation (AID 504749); note: nearly all actives have a fitted effect of over 60% in size; note: potency is the fitted concentration of half-maximal effect; details: P. falciparum in erythrocytes, SYBR Green DNA, 72 h; series mostly up to 28.7 µM
Outline: (§1)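 P. falciparum-infected erythrocytes (0.3% parasitemia, 2.5% hematocrit) incubated with compound 72 h at 37 C, 5% CO2. Parasite DNA detected by SYBR Green after lysis, overnight at room temperature; normalised to 0.29 uM artemisinin and DMSO.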

[3] = tested on: CP262; assay: as above; details: P. falciparum in erythrocytes, SYBR Green DNA, 72 h; series mostly up to 28.7 µM
Outline: as §1

[4] = tested on: CP266; assay: as above; details: P. falciparum in erythrocytes, SYBR Green DNA, 72 h; series mostly up to 28.7 µM
Outline: as §1

[5] = tested on: CP269; assay: as above; details: P. falciparum in erythrocytes, SYBR Green DNA, 72 h; series mostly up to 28.7 µM
Outline: as §1

[6] = tested on: CP305; assay: as above; details: P. falciparum in erythrocytes, SYBR Green DNA, 72 h; series mostly up to 28.7 µM
Outline: as §1

[7] = tested on: CP335; assay: as above; details: P. falciparum in erythrocytes, SYBR Green DNA, 72 h; series mostly up to 28.7 µM
Outline: as §1

[8] = tested on: DIV14; assay: as above; details: P. falciparum in erythrocytes, SYBR Green DNA, 72 h; series mostly up to 28.7 µM
Outline: as §1

[9] = tested on: DIV17; assay: as above; details: P. falciparum in erythrocytes, SYBR Green DNA, 72 h; series mostly up to 28.7 µM
Outline: as §1

[10] = tested on: Dd2; assay: as above; details: P. falciparum in erythrocytes, SYBR Green DNA, 72 h; series mostly up to 28.7 µM
Outline: as §1

[11] = tested on: ECU; assay: as above; details: P. falciparum in erythrocytes, SYBR Green DNA, 72 h; series mostly up to 28.7 µM
Outline: as §1

[12] = tested on: FAB9; assay: as above; details: P. falciparum in erythrocytes, SYBR Green DNA, 72 h; series mostly up to 28.7 µM
Outline: as §1

[13] = tested on: GB4; assay: as above; details: P. falciparum in erythrocytes, SYBR Green DNA, 72 h; series mostly up to 28.7 µM
Outline: as §1

[14] = tested on: ICS; assay: as above; details: P. falciparum in erythrocytes, SYBR Green DNA, 72 h; series mostly up to 28.7 µM
Outline: as §1

[15] = tested on: JCK; assay: as above; details: P. falciparum in erythrocytes, SYBR Green DNA, 72 h; series mostly up to 28.7 µM
Outline: as §1

[16] = tested on: P93_24; assay: as above; details: P. falciparum in erythrocytes, SYBR Green DNA, 72 h; series mostly up to 28.7 µM
Outline: as §1

[17] = tested on: PC15; assay: as above; details: P. falciparum in erythrocytes, SYBR Green DNA, 72 h; series mostly up to 28.7 µM
Outline: as §1

[18] = tested on: PC26; assay: as above; details: P. falciparum in erythrocytes, SYBR Green DNA, 72 h; series mostly up to 28.7 µM
Outline: as §1

[19] = tested on: PC49; assay: as above; details: P. falciparum in erythrocytes, SYBR Green DNA, 72 h; series mostly up to 28.7 µM
Outline: as §1

[20] = tested on: W2; assay: as above; details: P. falciparum in erythrocytes, SYBR Green DNA, 72 h; series mostly up to 28.7 µM
Outline: as §1

Measured: Potency

CC(O)C(N)C(=O)O (stereo not given)
inactive: all assays above

Cc1ccc(S(=O)(=O)NC(=O)NC(C)Cc2ccccc2)cc1 (stereo not given)
inactive: all assays above

CO/N=C(/C(=O)N[C@@H]1C(=O)N2C(C(=O)O)=C(C[n+]3ccc(N)n3CCO)CS[C@H]12)c1csc(N)n1
inactive: all assays above

CCCCC/C(C=O)=C/c1ccccc1
inactive: all assays above

CO[C@H]1OC2O[C@@]3(C)CC[C@H]4[C@H](C)CC[C@@H]([C@H]1C)[C@@]24OO3 (stereo not given in full)
active: [2] 0.0141 µM | [3] 0.0338 µM | [4] 0.0675 µM | [5] 0.0213 µM | [6] 0.0151 µM | [7] 0.0239 µM | [8] 0.0107 µM | [9] 0.012 µM | [10] 0.0071 µM | [11] 0.0158 µM | [12] 0.0224 µM | [13] 0.0135 µM | [14] 0.0045 µM | [15] 12.6 µM | [16] 0.01 µM | [17] 0.0112 µM | [18] 0.0151 µM | [19] 0.0251 µM | [20] 0.006 µM
inactive: [1]

CNC1C(O)C(OC2C(N)CC(N)C(OC3OC(CN)=CCC3N)C2O)OCC1(C)O (stereo not given)
inactive: all assays above

O=C1CC[C@H](C(=O)N[C@@H]2C[C@H]2c2ccccc2)N1
inactive: all assays above

CCCC[C@H](O)c1ccccc1
inactive: all assays above

C[C@@H]1C(SC2Cn3cnc[n+]3C2)=C(C(=O)[O-])N2C(=O)[C@H]([C@@H](C)O)[C@@H]12 (stereo not given in full)
inactive: all assays above

CC(c1ncncc1F)[C@](O)(Cn1cncn1)c1ccc(F)cc1F (stereo not given in full)
inactive: all assays above

CN1[C@@H]2CC[C@@H]1CC(OC(=O)[C@H](CO)c1ccccc1)C2 (stereo not given in full)
active: [15] 15.8 µM
not listed: [17] | [19]
inactive: all other assays above

CC1(C)OC[C@@H]2O[C@@]3(C(=O)O)OC(C)(C)O[C@@H]3[C@@H]2O1
not listed: [20]
inactive: all other assays above

CC(=O)NC1[C@H](O)C[C@@](O)(C(=O)O)O[C@H]1[C@H](O)[C@H](O)CO (stereo not given in full)
inactive: all assays above

CC(C)(C)C(=O)OCC(=O)C1CCC2C3CCC4=CC(=O)CCC4(C)C3CCC12C (stereo not given)
inactive: all assays above

CC1(C)C2CC[C@]1(C)[C@@H](O)C2
inactive: all assays above

CC[C@@]1(O)C[C@H](O[C@H]2C[C@@H](N(C)C)[C@@H](O[C@H]3C[C@@H](O)[C@@H](O[C@H]4CCC(=O)[C@@H](C)O4)[C@@H](C)O3)[C@@H](C)O2)c2c(cc3c(c2O)C(=O)c2c(O)cccc2C3=O)[C@H]1C(=O)OC
inactive: [1]
active: [2] 0.0398 µM | [3] 0.757 µM | [4] 1.2 µM | [5] 0.849 µM | [6] 0.601 µM | [7] 0.169 µM | [8] 0.379 µM | [9] 0.478 µM | [10] 0.0891 µM | [11] 0.355 µM | [12] 0.891 µM | [13] 0.601 µM | [14] 0.0447 µM | [15] 0.126 µM | [16] 0.316 µM | [17] 0.158 µM | [18] 1.2 µM | [20] 0.151 µM

O=[N+]([O-])O[C@H]1CO[C@H]2[C@@H]1OC[C@H]2O
inactive: all assays above

OCCN1CC(O)C(O)C(O)C1CO (stereo not given)
inactive: all assays above

CC[C@@H](C)C(N)C(=O)O (stereo not given in full)
inactive: all assays above

COC(c1ccccc1)(c1ccccc1)C(Oc1nc(C)cc(C)n1)C(=O)O (stereo not given)
inactive: all assays above

NC(=O)NC(CCC(=O)O)C(=O)O (stereo not given)
not listed: [18]
inactive: all other assays above

CCCCN1CC(O)C(O)C(O)C1CO (stereo not given)
inactive: all assays above

CC(=O)NC[C@@H]1CN(c2ccc(N3CCOCC3)c(F)c2)C(=O)O1
inactive: all assays above
